Autofluor counter: compound fluorescence in toxin protease inhibitor counterscreen. compound autofluorescence counterscreen, microsphere flow cytometry; stronger effect = higher value. fluorescence intensity (no concentration beside the values). 360,000 tested, 3.1% active; in the data active = fluorescence intensity above about 16000; inconclusive = no clear call, values can overlap the other calls
Vc quorum ag: inducers of Vibrio cholerae quorum light production without autoinducers; activation, % at 18.7 µM; AID 588436; V. cholerae BH1578 lux reporter, luminescence, 6 h; 350,000 tested, 0.16% active; in the data active = activation mostly above about 9.7%, no sharp cut-off; inconclusive = no clear call, values can overlap the other calls; inactive = mostly below about 3.7%
Anthrax LF inh2: anthrax lethal factor protease inhibition; P15917; multiplex microsphere protease cleavage assay, LF; AID 588501; 360,000 tested, 0.12% active; inhibition, % at 10 µM
BoNT-A LC inh2: inhibitors of Botulinum neurotoxin A light chain protease; multiplex microsphere protease substrate cleavage, flow cytometry; inhibition, % at 10 µM; 360,000 tested, 0.17% active; AID 588499
BoNT-F LC inh: blocks Botulinum neurotoxin F light chain protease; 360,000 tested, 0.22% active; AID 588497; Multiplex microsphere protease cleavage assay, flow cytometry; inhibition, % at 10 µM; in the data active = inhibition above about 35%, passing the limit was not always enough; inconclusive = no clear call, values can overlap the other calls
Large screens that a line does not name were inactive. A selection: hits, their analogues and other compounds. The true share with any hit is near 3.5%. Cut-off read from the data, not from the text of the source, unless noted: active = inhibition above about 30%; inconclusive = no clear call, values can overlap the other calls; inactive = below that.

O=C(NCc1ccccc1F)C1CCCN1C(=O)Nc1ccc(F)cc1 (stereo unspecified)	none (no result: Autofluor counter, Anthrax LF inh2, BoNT-A LC inh2, BoNT-F LC inh)
CCOC(=O)Cc1nnc(NC(=O)c2ncn[nH]2)s1	Autofluor counter 23312
CCOC(=O)c1ccc(NC(=O)CCNS(=O)(=O)c2ccc3c(c2)oc(=O)n3C)cc1	Autofluor counter 23217
Nc1nnc(SCC(=O)N2CCN(c3ccccc3)CC2)n1-c1ccccc1	none
CN(CC(=O)O/N=C(\N)c1ccccn1)S(=O)(=O)c1ccccc1	Autofluor counter 19036
N#CC1=C(N)SC(N)=C(C#N)C1C1C=CCCC1 (stereo unspecified)	Autofluor counter 19353
Fc1ccccc1-c1nnc2c3ccccc3nc(N3CCOCC3)n12	Autofluor counter 19272
O=C(O)C1CC=CCC1C(=O)NCc1ccccc1 (stereo unspecified)	Autofluor counter 22945
C=CCN1C(=O)[C@]2(c3ccccc31)C1CCCC=C1C(C#N)=C(N)C2(C#N)C#N (stereo partly specified)	Autofluor counter 20366, BoNT-A LC inh2 inconclusive
CCOC(=O)[C@]12CCC=C1N(Cc1cccc3ccccc13)C(=O)[C@H](CC(=O)N1CCN(C(=O)C3CC3)CC1)C2	none (no result: Vc quorum ag)
COC(=O)c1ccc2c(=O)n(NC(C)=O)c(=S)[nH]c2c1	Autofluor counter 23622
COc1cc(C(=O)N2CCC(NC(=O)C(Cc3ccccc3C)NC(C)=O)CC2)cc(OC)c1OC (stereo unspecified)	Autofluor counter 21354, BoNT-A LC inh2 inconclusive
O=S(=O)(NCc1ccccc1Cl)c1cccs1	none
Cc1cc([N+](=O)[O-])nn1Cc1c(F)c(F)c(F)c(F)c1F	Autofluor counter 18842
CC(C)n1c(CCCO)nc2ccccc21	Autofluor counter 24524
Cc1ccc(S(=O)(=O)N2CCN(CC(=O)Nc3ccccc3Cl)CC2)cc1	none
Cn1cc(C(CC(=O)O)C(=O)O)c2ccccc21 (stereo unspecified)	Autofluor counter 23907
CCOC(=O)N1CCC(NC(=O)c2cccn3c(=O)c4cc(Br)ccc4nc23)CC1	Autofluor counter 18434
O=C(Cc1ccccc1)NCC(=O)Nc1ccccc1Br	none
CCOc1ccc2nc(NC(=O)c3ccc(OC)c(S(=O)(=O)N4CCOCC4)c3)sc2c1	Vc quorum ag 44.4
O=C(CSc1nnnn1C1CCCCC1)NCc1ccc2c(c1)OCO2	none
COC(=O)c1ccccc1NC(=O)Cn1c(SC)c(F)cnc1=O	Autofluor counter 19945
NS(=O)(=O)c1ccc(CCNC(=O)c2cc(-c3ccc(Br)cc3)nc3ccccc23)cc1	none
CCn1ccc(C(=O)Nc2c(C)nn(Cc3c(F)c(F)c(F)c(F)c3F)c2C)n1	none
COc1ccccc1NC(=O)NC(N)=O	Autofluor counter 21653
Cc1cccc(-c2noc(CCC(=O)NCC3CCCO3)n2)c1 (stereo unspecified)	Autofluor counter 23287
O=C(COC(=O)c1ccc2ccccc2n1)c1ccc(F)cc1	none
Cc1ccc(CS(=O)(=O)Cc2ccc(C(=O)N3CCC4(CC3)OCCO4)o2)cc1	none
O=C(Nc1sc2c(c1C(=O)O)CCCCC2)c1cccs1	none
NCCc1nnc(SCc2ccccc2Cl)o1	Anthrax LF inh2 inconclusive, BoNT-F LC inh 45
Cc1ccc(Nc2nc(N)nc(CN3CCN(Cc4ccc5c(c4)OCO5)CC3)n2)cc1C	none
CCCCn1c(N)c(N(CC(C)C)C(=O)c2cc3c(s2)CCCCC3)c(=O)[nH]c1=O	none
O=C(Nc1nnc(SCc2ccccn2)s1)C1CC(=O)N(c2ccc(F)cc2)C1 (stereo unspecified)	none
CC1Cc2ccccc2N1C(=O)COC(=O)c1ccccc1NCCO (stereo unspecified)	none
Cc1cc(NC(=O)CSc2nnc(-c3cccnc3)n2C)no1	Autofluor counter 21792, BoNT-A LC inh2 inconclusive
CC(C)N1C(=O)CCC1C(=O)NC1CCCC1 (stereo unspecified)	Autofluor counter 20690
O=C1C=C(NCc2ccccc2)C2(CCCCC2)O1	Autofluor counter 22250
CCOP(=O)(c1ccc(N(C)C)cc1)C(O)c1ccccc1OC (stereo unspecified)	Autofluor counter 18542, BoNT-A LC inh2 inconclusive
COC(=O)C1=C(O)C(C(=O)OC)C(c2ccc(C)cc2)C(C#N)(C#N)C1c1ccc(C)cc1 (stereo unspecified)	Autofluor counter 22296
CCC(C)(C)NC(=O)c1ccc(S(=O)(=O)N2CCCCCC2)cc1	none
Cc1csc(NC(=O)CSc2nsc(SCC(=O)Nc3nc(C)cs3)c2C#N)n1	Autofluor counter 21632, BoNT-A LC inh2 inconclusive
COCCN(C(=O)COC(=O)c1cc(C)n(-c2ccccc2)c1C)c1c(N)n(Cc2ccccc2)c(=O)[nH]c1=O	Anthrax LF inh2 inconclusive, BoNT-A LC inh2 60
Cn1nc(C(=O)NC2CCCCCC2)ccc1=O	Autofluor counter 22596, BoNT-A LC inh2 inconclusive
COc1ccc(NC(=O)CN(C)CC(=O)N(C)C2(C#N)CCC(C)CC2)cc1 (stereo unspecified)	none
COc1ccc2c(C)cc(SC3CCOC3=O)nc2c1 (stereo unspecified)	none
CCCCNC(=S)N(CCO)Cc1cc2cc3c(cc2[nH]c1=O)OCCO3	BoNT-F LC inh inconclusive

From PubChem
